Screening data as filed in PubChem BioAssay.
ClpP mod: qHTS Assay for Activators of ClpP; ATP-dependent Clp protease proteolytic subunit (Bacillus subtilis (strain 168)), P80244; purified B. subtilis ClpP, FRET peptide cleavage, 20 min; Potency, µM (titrated, usually from 57.5 µM), for inactives: at the top dose activity change, negative = active; 1.9% of 340,000 active; active means well fitted falling curve with a large enough effect; inconclusive means small, poorly fitted or top-dose-only effect; inactive means no such curve, though single readings can be large or run the other way; further: potency means the concentration at half of the fitted maximal effect; the source files actives as falling curves though it sought activators and does not explain the sign; nearly all actives have a fitted effect of over 65% in size
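Purified B. subtilis ClpP, 10 microg/mL final in Tris/HCl pH8 with KCl, BSA, glycerol and Tween-20, cleaved an Abz/nitrotyrosine-quenched decapeptide. Fluorescence (ex 320, em 430) was read at 0 and 20 min at room temperature. Delta was normalized to 5.8 microM ADEP and DMSO/no-enzyme controls.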
NPSR antag: blocks cAMP signaling of the human neuropeptide S receptor. Potency, µM (top dose mostly 38.3 µM), for the others: at the top dose activity change, negative = inhibition, most hits filed as inhibitors. CHO-NPSR cells, cAMP TR-FRET, antagonist mode. Q6W5P4. AID 1461. 1% of 220,000 active; further: potency means the concentration at half of the fitted maximal effect; on the % scale 0 is the no-effect control and ±100 the full control effect; nearly all actives have a fitted effect of over 50% in size
PKM2 activator: increases activity of human pyruvate kinase M2 | Potency, µM (doses to about 57.5 µM), for inactives: at the top dose activation, most hits filed as activators | purified PKM2, Kinase-Glo ATP luminescence, activation; response scale: 0% is enzyme alone, no compound | P14618 | 0.34% of 260,000 active | AID 1631; further: potency means the concentration at half of the fitted maximal effect; on the % scale 0 is the no-effect control and ±100 the full control effect; nearly all actives have a fitted effect of over 55% in size
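ATP formation by purified human PK-M2, quantified via coupled luciferase luminescence after 1 h at room temperature with 0.1 mM ADP and 0.5 mM PEP final.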
IL-2 act: IL-2 activation. IL-2 activation reporter assay, cell-based qHTS; stimulated with anti-CD3/CD4/CD28 beads; in transgenic mouse T cells. activation, % (series mostly up to about 46 µM). 0.065% of 360,000 active. AID 652025; in the data active means activation above about 50%; inconclusive means mostly about 30% to 49%; further: 0% is about no effect
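Screening format: compound pinned onto unstimulated transgenic mouse T cells, 60 min incubation, then anti-CD3/anti-CD4/anti-CD28 bead stimulation for 18 hours at 37 degrees C, followed by EGFP and DsRed detection.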
* = called active by the depositor; ? = inconclusive; · = not tested or not shown; ! = a repeat was not active; [ ] = another dose, or the depositor's remark. Shown are actives, neighbours in structure and some others; about 2% of the full set was active somewhere. Unless noted, the call rests on the fitted dose curve; in most records, active means well fitted curve in the direction sought with a large enough effect; inconclusive means small, poorly fitted or top-dose-only effect, or another doubt; inactive means no such curve, though single readings can be large; an effect the other way counts as inactive or inconclusive.

SMILES	ClpP mod	NPSR antag	PKM2 activator	IL-2 act
O=C(Nc1ccc(S(=O)(=O)N2CCOCC2)cc1)c1ccc([N+](=O)[O-])s1	·	·	·	-1
O=C(NCc1cccnc1)c1ccc(-c2ccc(Cl)cc2)o1	4%	-17%	7%	0
O=C(Nc1nnc(-c2ccc(Cl)cc2)o1)Nc1ccccc1Cl	28µM*	2%[46.1 µM]	0%	-2
CCc1nc(SCC(=O)N2CCc3cc(OC)c(OC)cc3C2)c(C#N)cc1C	32µM*	·	·	-1
O=C(COC(=O)c1ccc(NS(=O)(=O)c2cccs2)cc1O)Nc1nc2ccccc2s1	-2%	?	-2%	1
CCOc1cc(/C=C2\SC(=NC)N(C)C2=O)cc(Cl)c1OC(C)=O	-1%	·	·	2
CN1CCC(OC(=O)COc2ccc(Br)cc2)CC1	·	6%	-2%	2
Cn1c(=O)n(C)c2cc(NS(=O)(=O)c3ccc(Cl)cc3)c(NCc3ccccc3)cc21	4%	·	·	·
COc1cc2c(cc1OC)C1=NC(=O)CN1C(SCc1ccc(C)cc1)=N2	20µM*	-12%[46.1 µM]	-10%	2
CCn1c(=S)[nH]c2scc(-c3cccs3)c2c1=O	-1%	10µM*	-1%	-1
O=C(CSc1nnc(CNC(=O)c2ccc(F)cc2)o1)NCc1ccccc1Cl	1%	·	-1%	0
COc1cc(NC(=O)Cc2ccc(OC)c(S(=O)(=O)N3CCOCC3)c2)c(OC)cc1Cl	·	·	-6%	-2
CCCCCOc1ccc(C2C(C(C)=O)=C(C)Nc3ncnn32)cc1OC (stereo unspecified)	11µM*	-8%[46.1 µM]	-4%	-1
NC1=NC[C@@H](Cc2ccc(O)cc2)N1CCCCC1CCCCC1	0%	5µM*	3%	1
Nc1ccc(Sc2ccc([N+](=O)[O-])cc2)cc1	·	-17%	1%	-3
Cc1ccc(Cl)cc1NC(=O)COC(=O)CCN1C(=O)C2CC=CCC2C1=O (stereo unspecified)	25µM*	·	·	-4
CN1C(=O)/C(=C/c2cn(CC(=O)NCc3ccco3)c3ccccc23)NC1=S	·	33%	7.9µM*	·
CCOC(=S)SCc1cn2ccc(C)cc2n1	-9%	-4%	7.9µM*	-1
CC(=O)c1c(C)nn(-c2ccccc2)c1C	·	-7%[7.67 µM]	-4%	3
COc1ccc(N2C(=O)c3ccccc3NC23CCCCC3)cc1	28µM*	-3%[46.1 µM]	-4%	-1
Cc1[nH]c2ccccc2c1C(c1ccccn1)N1CCC(C(N)=O)CC1 (stereo unspecified)	-2%	-2%[46.1 µM]	3%	-1
Brc1ccc(C[n+]2ccccc2)cc1	1%	·	·	-4
COc1cc(OC)c2c(C)cc(=O)oc2c1C(CCN1CCN(c2ccccc2)CC1)c1ccc2c(c1)OCO2 (stereo unspecified)	32µM*	-52%	-3%	0
CC(C)N(CC#CC(O)(c1ccccc1)c1ccccc1)C(C)C	32µM*	-33%	-4%	-1
COc1ccc(S(=O)(=O)N2CCC(n3cnc4ccccc43)CC2)cc1	·	·	16µM*	-1
SMILES	ClpP mod	NPSR antag	PKM2 activator	IL-2 act
CCOc1cc(C(=O)N(C)Cc2cc3cc(OC)ccc3[nH]c2=O)cc(OCC)c1OCC	-3%	-8%[46.1 µM]	4%	0
COC(=O)C1=CN(C2CC2)C=C(C(=O)OC)C1c1ccc(C(=O)OC)cc1	32µM*	-24%[46.1 µM]	12%	-2
C[C@H](NC(N)=O)C(=O)N1CCN(S(=O)(=O)c2ccc3ccccc3c2)CC1	·	·	?	1
Cc1ccc(C(NC(=O)C2CCN(CCCOc3ccccc3)CC2)c2ccccn2)cc1 (stereo unspecified)	0%	·	·	1
COC(=O)CCN(C(=O)c1cccc([N+](=O)[O-])c1)c1ccccn1	·	6%	3%	-1
COc1ccc(N2C(=O)CC(N(Cc3ccco3)C(=O)CCC(=O)O)C2=O)cc1 (stereo unspecified)	1%	-7%	-7%	-3
C/C(CC(=O)Nc1ccc(Br)cc1)=N\NC(=O)c1cccc(O)c1	-2%	·	0%	1
CCC(c1nnnn1Cc1ccc(F)cc1)N(CCCO)Cc1cc2cc3c(cc2[nH]c1=O)OCO3 (stereo unspecified)	32µM*	-28%[46.1 µM]	3%	0
COC(=O)Nc1nnc(/C=C/c2ccc(OC)cc2)s1	22µM*	21%	-28%	-1
COCCn1c(=NC(=O)c2ccc(S(=O)(=O)N3CCc4ccccc4C3)cc2)sc2cc(S(N)(=O)=O)ccc21	14µM*	-24%	-7%	-3
Cc1ccc(NC(=O)Cn2c(=O)n(Cc3nc(C)no3)c(=O)c3cc4c(cc32)OCO4)c(Cl)c1	6%	·	·	·
O=S(=O)(NCC1CCN(S(=O)(=O)c2ccccc2)CC1)c1ccccc1	-1%	-18%[46.1 µM]	2.8µM*	-1
CCn1nc(C(C)C(=O)O)c2ccccc2c1=O (stereo unspecified)	·	-11%	5%	-3
Cc1cc(C)c(C#N)c(N2CCCC(C(N)=O)C2)n1 (stereo unspecified)	3.5µM*	4%[46.1 µM]	-1%	-1
COC(=O)C1=C(C)N=c2s/c(=C/c3ccoc3)c(=O)n2C1c1ccccc1 (stereo unspecified)	1%	?	22µM*	2
Cn1c(=O)oc2cc(S(=O)(=O)Nc3ccc(O)cc3)ccc21	2%	·	8.9µM*	0
COc1cccc(CNC(=O)c2cc3cccc4c3n2CC(C)S4)c1OC (stereo unspecified)	35µM*	·	·	·
C=C(C)COc1ccc2c(CC)cc(=O)oc2c1C	13µM*	-2%	-2%	0
c1cc(SSc2ccncc2)ccn1	-2%	·	·	-3
O=S(=O)(Cc1ccc(Cl)cc1)c1ccccc1-c1nnc(-c2ccccc2)o1	32µM*	-13%[46.1 µM]	-10%	-1
Cc1ccc(S(=O)(=O)c2nnn3c2nc(N2CCCCC2)c2sccc23)cc1	-6%	·	·	·
Cc1ccc(-n2c(=O)c3c4c(sc3n(Cc3cc(=O)n5cc(Cl)ccc5n3)c2=O)CCC4)cc1C	-2%	·	·	·
CCCN1C2CCCC1CC(NC(=O)c1cccc(Cl)c1)C2 (stereo unspecified)	-2%	·	-2%	1
COc1ccccc1N1CCN(C(=O)c2sc3ncn(CC(=O)N4CCC(C)CC4)c(=O)c3c2C)CC1	1%	·	3%	-1
CCn1cc(C(=O)OCC(=O)N(C)C2CCS(=O)(=O)C2)c(=O)c2ccc(C)nc21 (stereo unspecified)	-1%	1%[46.1 µM]	3%	2
SMILES	ClpP mod	NPSR antag	PKM2 activator	IL-2 act
COC(=O)c1cc2ccsc2n1CC(=O)N1CCCc2ccccc21	-1%	?	0%	-1
C(=N\n1cnnc1)/c1ccc(OCc2ccccc2)cc1	-1%	-6%[46.1 µM]	17%	2
Cc1nn(-c2ccccc2)c2sc(C(=O)OCc3nnc(-c4ccccc4)o3)cc12	14µM*	-13%[46.1 µM]	7%	0
CCN(CC)C(=O)c1cc2c(=O)n3cccc(C)c3nc2n1C	32µM*	-3%[46.1 µM]	0%	0
CC(NC(=O)CCSc1nc(-c2ccc3c(c2)OCO3)cc(C(F)(F)F)n1)c1ccccc1 (stereo unspecified)	32µM*	?	-2%	-3
Cc1ccc(-c2cc(C(F)(F)F)c(C#N)c(SCCC#N)n2)o1	4.5µM*	-20%[46.1 µM]	-9%	1
c1ccc(-c2cc3ccccc3nc2N2CCCC2)cc1	28µM*	-3%[46.1 µM]	-2%	-3
CC(C)N1C(=O)S/C(=C/c2ccc3c(c2)n(C)c(=O)n3C)C1=O	2%	4%[46.1 µM]	3%	7
